Records with an inconclusive call do not appear. Where a call stands in place of a potency, no number is given. Activity calls are given as the source filed them. Unless noted, calls follow the shape of the dose curve; as a rule, active = well fitted curve in the direction sought with a large enough effect; inconclusive = small, poorly fitted or top-dose-only effect, or another doubt; inactive = no such curve, though single readings can be large; an effect the other way counts as inactive or inconclusive.
Experiments:
[1] = S16 Schwann cell viability assay (CellTiter-Glo assay) (AID 624031);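 also: cellular ATP luminescence as a viability measure; nearly all actives have a fitted effect of over 70% in size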
Outline: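 Untransfected S16 rat Schwann cells; compound 24 h, 37 °C/5% CO2; CellTiter-Glo ATP luminescence. % activity vs no-cell wells and DMSO controls (0%); concentration-effect curves classed by r2, response magnitude, activity.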

[2] = S16 Schwann cell PMP22 intronic element beta-lactamase assay (AID 624044; calls by dose curve; also: nearly all actives have a fitted effect of over 15% in size; also: potency is read from the fitted curve at half-maximal effect); details: S16 rat Schwann cells, PMP22 element beta-lactamase FRET, 24 h; ratio activity, negative = inhibition: at 38.3 µM (top of the series)
Outline: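 Beta-lactamase reporter under a PMP22 intronic regulatory element in stable S16 rat Schwann cells; 24 h compound exposure. 460 nm blue signal normalized between DMSO (0%) and potassium clavulanate, with 535 nm FRET tracking viability; curves classed by r2 and response.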

[3] = tested on: 7G8; assay: qHTS profiling for inhibitors of Plasmodium falciparum proliferation (AID 504749); also: nearly all actives have a fitted effect of over 60% in size; also: potency is read from the fitted curve at half-maximal effect; details: P. falciparum in erythrocytes, SYBR Green DNA, 72 h; series mostly up to 28.7 µM
Outline: (§1)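 Quantitative HTS: compounds pinned into medium, infected erythrocytes added (0.3% parasitemia, 2.5% hematocrit), 72 h culture at 37 C under 5% CO2. Saponin/Triton lysis with SYBR Green I, overnight RT, then fluorescence read.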

[4] = tested on: CP266; assay: as above; details: P. falciparum in erythrocytes, SYBR Green DNA, 72 h; series mostly up to 28.7 µM
Outline: as §1

[5] = tested on: CP291; assay: as above; details: P. falciparum in erythrocytes, SYBR Green DNA, 72 h; series mostly up to 28.7 µM
Outline: as §1

[6] = tested on: CP297; assay: as above; details: P. falciparum in erythrocytes, SYBR Green DNA, 72 h; series mostly up to 28.7 µM
Outline: as §1

[7] = tested on: CP305; assay: as above; details: P. falciparum in erythrocytes, SYBR Green DNA, 72 h; series mostly up to 28.7 µM
Outline: as §1

[8] = tested on: CP335; assay: as above; details: P. falciparum in erythrocytes, SYBR Green DNA, 72 h; series mostly up to 28.7 µM
Outline: as §1

[9] = tested on: DIV17; assay: as above; details: P. falciparum in erythrocytes, SYBR Green DNA, 72 h; series mostly up to 28.7 µM
Outline: as §1

[10] = tested on: GB4; assay: as above; details: P. falciparum in erythrocytes, SYBR Green DNA, 72 h; series mostly up to 28.7 µM
Outline: as §1

[11] = tested on: ICS; assay: as above; details: P. falciparum in erythrocytes, SYBR Green DNA, 72 h; series mostly up to 28.7 µM
Outline: as §1

[12] = tested on: P93_24; assay: as above; details: P. falciparum in erythrocytes, SYBR Green DNA, 72 h; series mostly up to 28.7 µM
Outline: as §1

[13] = tested on: PAD; assay: as above; details: P. falciparum in erythrocytes, SYBR Green DNA, 72 h; series mostly up to 28.7 µM
Outline: as §1

[14] = tested on: PC26; assay: as above; details: P. falciparum in erythrocytes, SYBR Green DNA, 72 h; series mostly up to 28.7 µM
Outline: as §1

[15] = tested on: CP215; assay: as above; details: P. falciparum in erythrocytes, SYBR Green DNA, 72 h; series mostly up to 28.7 µM
Outline: as §1

[16] = tested on: CP247; assay: as above; details: P. falciparum in erythrocytes, SYBR Green DNA, 72 h; series mostly up to 28.7 µM
Outline: as §1

[17] = tested on: CP203; assay: as above; details: P. falciparum in erythrocytes, SYBR Green DNA, 72 h; series mostly up to 28.7 µM
Outline: as §1

[18] = tested on: CP201; assay: as above; details: P. falciparum in erythrocytes, SYBR Green DNA, 72 h; series mostly up to 28.7 µM
Outline: as §1

[19] = tested on: CP268; assay: as above; details: P. falciparum in erythrocytes, SYBR Green DNA, 72 h; series mostly up to 28.7 µM
Outline: as §1

[20] = tested on: CP325; assay: as above; details: P. falciparum in erythrocytes, SYBR Green DNA, 72 h; series mostly up to 28.7 µM
Outline: as §1

Row | Compound | Potency [1] | Potency [2] | Potency [3] | Potency [4] | Potency [5] | Potency [6] | Potency [7] | Potency [8] | Potency [9] | Potency [10] | Potency [11] | Potency [12] | Potency [13] | Potency [14] | Potency [15] | Potency [16] | Potency [17] | Potency [18] | Potency [19] | Potency [20]
1 | C[C@]12CC[C@@H]3c4ccc(O)cc4C[C@@H](CCCCCCCCCS(=O)CCCC(F)(F)C(F)(F)F)C3[C@@H]1CC[C@@H]2O (stereo not given in full) | inactive | inactive | 1.78 µM (active) | inactive | 12 µM (active) | 4.26 µM (active) | 10.7 µM (active) | 13.5 µM (active) | 4.78 µM (active) | 9.53 µM (active) | 2 µM (active) | 2.24 µM (active) | 3.98 µM (active) | 3.38 µM (active) |  |  |  |  |  | 
2 | Nc1nc2[nH]cc(CCc3ccc(C(=O)NC(CCC(=O)O)C(=O)O)cc3)c2c(=O)[nH]1 (stereo not given) | inactive |  | 3.98 µM (active) |  |  | 0.239 µM (active) |  | 0.135 µM (active) |  | 0.0849 µM (active) | 10 µM (active) |  | 0.224 µM (active) |  | 0.601 µM (active) | 0.199 µM (active) |  |  |  | 
3 | CC(=O)OC1C([N+]2(C)CCCCC2)C[C@H]2C3CC[C@H]4C[C@H](OC(C)=O)C([N+]5(C)CCCCC5)CC4(C)C3CCC12C (stereo not given in full) | inactive | inactive | inactive |  |  | 6.01 µM (active) |  |  |  |  | inactive | inactive | inactive | 16.9 µM (active) |  | inactive |  |  |  | 
4 | CC[C@@]1(O)CC2CN(CCc3c([nH]c4ccccc34)[C@](C(=O)OC)(c3cc4c(cc3OC)N(C)C3[C@@](O)(C(=O)OC)C(OC(C)=O)[C@]5(CC)C=CCN6CC[C@@]43C65)C2)C1 (stereo not given in full) | inactive | 0.562 µM (active) | 2.82 µM (active) |  |  | 2.39 µM (active) | 3.79 µM (active) | 1.9 µM (active) | 4.78 µM (active) | 2.13 µM (active) | 0.708 µM (active) | 3.16 µM (active) | 2.24 µM (active) |  | 3.38 µM (active) | 1.12 µM (active) | 3.01 µM (active) |  |  | 
5 | COc1cc(/C=C2\CCC/C(=C\c3ccc(O)c(OC)c3)C2=O)ccc1O | inactive | 25.1 µM (active) | 2 µM (active) |  |  | 13.5 µM (active) |  | 12 µM (active) | 9.53 µM (active) | 12 µM (active) | 3.16 µM (active) | 12.6 µM (active) | 7.08 µM (active) | 10.7 µM (active) | 15.1 µM (active) | 8.91 µM (active) |  |  |  | 
6 | OC[C@@H](O)C(O[C@@H]1O[C@@H](CO)[C@H](O)[C@H](O)[C@H]1O)[C@H](O)[C@@H](O)CO (stereo not given in full) | inactive | inactive | inactive | inactive | inactive | inactive | inactive | inactive | inactive | inactive | inactive | inactive | inactive | inactive | inactive | inactive | inactive | inactive | inactive | inactive
7 | Clc1ccc(CS[C@@H](Cn2ccnc2)c2ccc(Cl)cc2Cl)cc1 | inactive | inactive | 0.562 µM (active) |  | 5.73 µM (active) | 3.22 µM (active) |  | 1.28 µM (active) | 5.1 µM (active) | 3.61 µM (active) | 0.891 µM (active) | 1.26 µM (active) | 3.16 µM (active) |  |  |  | 4.55 µM (active) |  |  | 
8 | CC(C)C(=O)OCC(=O)[C@@]12OC(C3CCCCC3)O[C@@H]1CC1C3CCC4=CC(=O)C=C[C@]4(C)C3[C@@H](O)C[C@@]12C (stereo not given in full) |  | inactive | 0.447 µM (active) | 1.35 µM (active) |  |  | 0.849 µM (active) | 0.601 µM (active) | 1.35 µM (active) | 1.07 µM (active) | 0.794 µM (active) | 0.891 µM (active) | 1 µM (active) |  |  | 1 µM (active) |  |  |  | 
9 | CCCCC(=O)OC1CCC2C3CCc4cc(O)ccc4C3CC[C@]12C (stereo not given in full) |  | inactive |  | inactive | inactive |  | inactive |  |  | inactive |  |  |  | inactive | inactive |  | inactive | inactive | inactive | inactive
10 | CC(C)CCCC(C)C1CC(=O)C2=C3CCC4CC(O)CCC4(C)C3CCC21C (stereo not given) | inactive | inactive |  | inactive | inactive | inactive | inactive |  | inactive | inactive |  | inactive | inactive | inactive | inactive | inactive | inactive | inactive | inactive | inactive
11 | C#C[C@@]1(O)CC[C@@H]2[C@H]3CCC4=C/C(=N\O)CC[C@H]4[C@@H]3CC[C@]21CC | inactive | inactive |  | inactive | inactive | inactive | inactive | inactive | inactive |  |  | inactive | inactive | inactive | inactive | inactive | inactive | inactive | inactive | inactive
12 | O=C1Oc2ccccc2C(=O)C1C(CC(O)c1ccc(-c2ccc(Br)cc2)cc1)c1ccccc1 (stereo not given) | inactive | inactive | 12.6 µM (active) | inactive | inactive | inactive | inactive |  |  | inactive |  |  |  | inactive | inactive |  | inactive | inactive | inactive | inactive
13 | CNC1CCc2cc(OC)c(OC)c(OC)c2-c2ccc(OC)c(=O)cc21 (stereo not given) | inactive | 0.178 µM (active) |  | inactive | inactive | inactive | inactive | inactive |  | inactive |  |  | inactive | inactive | inactive |  | inactive | inactive | inactive | inactive
14 | COc1ccc(C(=O)/C(Br)=C/C(=O)O)cc1 | inactive | inactive | 10 µM (active) | inactive | inactive | inactive |  |  |  |  |  | inactive | inactive | inactive |  | inactive | inactive | inactive | inactive | inactive
